Experimental data as given in PubChem BioAssay (NCATS).
Results filed as inconclusive are left out. Activity calls are given as the source filed them. Calls come from the whole dose curve; as a rule, active = well fitted curve in the direction sought with a large enough effect; inconclusive = small, poorly fitted or top-dose-only effect, or another doubt; inactive = no such curve, though single readings can be large; an effect the other way counts as inactive or inconclusive.

Tests used:
[1] = HPAF-II 24hr Apoptosis Induction qHTS against the NCATS CANVASS Library (AID 1347356)
Outline: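 Apoptosis induction in HPAF-II pancreatic cancer cells is measured as caspase-3/7 luminescence after a 24-hour exposure to compounds.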

[2] = HEK293 18hr Apoptosis Induction qHTS against the NCATS CANVASS Library (AID 1347357)
Outline: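 Caspase-3/7 luminescence (DEVD substrate, Caspase-Glo) after 18 h compound exposure of HEK293 cells, 500 cells/well; 11-point series; doxorubicin titration as control.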

[3] = HPAF-II 12hr Apoptosis Induction qHTS against the NCATS CANVASS Library (AID 1347358)
Outline: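 Apoptosis in HPAF-II pancreatic cancer cells is scored as caspase 3/7 luminescence following a 12-hour exposure to an 11-point compound series.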

[4] = HEK293 24hr Apoptosis Induction qHTS against the NCATS CANVASS Library (AID 1347359)
Outline: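 HEK293 cells (500/well, DMEM + 10% FBS) were exposed to compounds in an 11-point series for 24 hours at 37 degrees C, then caspase-3/7 activity was read by Caspase-Glo DEVD luciferase luminescence after 15 min.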

[5] = HPAF-II 18hr Apoptosis Induction qHTS against the NCATS CANVASS Library (AID 1347360)
Outline: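 Caspase-Glo 3/7 luminescence (DEVD substrate) after 15 min RT; HPAF-II, 500 cells/well, 18 h compound exposure at 37 degrees C, qHTS series; doxorubicin control 0.1nM - 4uM.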

[6] = molecular target: Luciferin 4-monooxygenase (Photinus pyralis) (UniProt P08659); assay: Firefly luciferase counterscreen qHTS: Assay Interference Panel against the NCATS CANVASS Library (AID 1347363); note: series mostly up to about 57 µM
Outline: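 Purified P. pyralis luciferase was added to compounds (11-point series) preincubated 15 min at room temperature with substrate containing 0.013 mM D-luciferin and 0.013 mM ATP; luminescence was read after 5 min.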

[7] = qHTS for ATAD5 Agonist screened against the NCATS CANVASS Library (AID 1347367); note: potency is the fitted concentration of half-maximal effect
Outline: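 Luminescence read-out: ATAD5-driven luciferase in stably transfected HEK 293T cells, which rises post-transcriptionally with DNA damage. Cells were exposed 16hr at 37C to test compound; a CellTiter-Fluor fluorescence read (1hr) measured viability first.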

[8] = J3T Cancer Cell Toxicity qHTS against the NCATS CANVASS Library (AID 1347371); note: potency is the fitted concentration of half-maximal effect
Outline: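 Viability of the J3T glioma line from dog is scored by ATP luminescence after a 72 hr incubation with natural products.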

[9] = molecular target: Nuclear receptor subfamily 1 group I member 3 (Homo sapiens) (UniProt Q14994); assay: qHTS for Constitutive Androstane Receptor (CAR) Agonist screened against the NCATS CANVASS Library (AID 1347373);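 note: every well also contained 1.5 µM PK11195 alongside the test compound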; note: potency is the fitted concentration of half-maximal effect
Outline: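 CAR agonism is scored as CYP2B6-promoter luciferase induction in a double-stable transfected HepG2 line, where 1.5uM PK11195 is included in each well. Compounds were tested over a 24hr exposure.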

[10] = 10-beta competent E. coli microbial cell viability qHTS against the NCATS CANVASS Library (AID 1347376); note: series mostly up to about 46 µM
Outline: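 Cytotoxicity toward competent E. coli is scored from cellular ATP content via BacTiter-Glo luminescence following overnight compound exposure at 37C, 5% CO2.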

[11] = qHTS for H2AX Agonists against the NCATS CANVASS Library (AID 1347378)
Outline: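 TR-FRET readout (ex 320 nm, em 665/620 nm ratio) of phospho-H2AX (S139) in CHO-K1 lysates. Cells treated 3 hr at 37C with compound titration, 0.76% DMSO; lysis 30 min, antibody detection 24 hr at RT.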

[12] = Inflammasome Signaling qHTS Counterscreen: IL-1-beta AlphaLISA counterscreen against the NCATS CANVASS Library (AID 1347381);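 note: cell-free check with purified IL-1β in medium and no THP-1 cells; series mostly up to about 57 µM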
Outline: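 To flag interference with the AlphaLISA read-out, a known amount of purified IL-1-beta (4 pg) replaced cell supernatant. Detection used anti-IL-1-beta acceptor beads, biotinylated antibody and streptavidin donor beads at room temperature.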

[13] = Cytotoxicity qHTS for assessment of Hepg2 cells membrane integrity screened against the NCATS CANVASS Library (AID 1347387)
Outline: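 Fluorescence proportional to lysed-cell number, from LDH leaking out of HepG2 cells exposed 5 hr at 37C to 0.59 nM - 46 uM compound (11-point qHTS), is measured after 10 min with CytoTox-ONE.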

[14] = qHTS for activators of dead-cell proteases activity screened against the NCATS CANVASS Library (AID 1347392);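 note: luminescence from protease leaking out of membrane-damaged cells cleaving impermeant substrate; rising signal means more cytotoxicity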
Outline: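 HepG2 cells (2000/well) attached 18 h at 37C, then exposed 5 h to compounds (11-point qHTS). Dead-cell protease activity read as luminescence from cell-impermeant AAF-aminoluciferin substrate after 15 min at room temperature.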

[15] = Redox Reaction Profiling qHTS: Assay Interference Panel against the NCATS CANVASS Library (AID 1347401); note: potency is the fitted concentration of half-maximal effect
Outline: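 Resazurin (5 uM) conversion to resorufin measured with 200 uM DTT in 50 mM HEPES pH 7.3, 50 mM NaCl. Compounds tested in 11-point qHTS series. Fluorescence (ex 525/em 598 nm) read before and after 15 min dark incubation.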

Measured: Potency

Chain of Luciferin 4-monooxygenase (Photinus pyralis) (P08659 whole entry, looked up): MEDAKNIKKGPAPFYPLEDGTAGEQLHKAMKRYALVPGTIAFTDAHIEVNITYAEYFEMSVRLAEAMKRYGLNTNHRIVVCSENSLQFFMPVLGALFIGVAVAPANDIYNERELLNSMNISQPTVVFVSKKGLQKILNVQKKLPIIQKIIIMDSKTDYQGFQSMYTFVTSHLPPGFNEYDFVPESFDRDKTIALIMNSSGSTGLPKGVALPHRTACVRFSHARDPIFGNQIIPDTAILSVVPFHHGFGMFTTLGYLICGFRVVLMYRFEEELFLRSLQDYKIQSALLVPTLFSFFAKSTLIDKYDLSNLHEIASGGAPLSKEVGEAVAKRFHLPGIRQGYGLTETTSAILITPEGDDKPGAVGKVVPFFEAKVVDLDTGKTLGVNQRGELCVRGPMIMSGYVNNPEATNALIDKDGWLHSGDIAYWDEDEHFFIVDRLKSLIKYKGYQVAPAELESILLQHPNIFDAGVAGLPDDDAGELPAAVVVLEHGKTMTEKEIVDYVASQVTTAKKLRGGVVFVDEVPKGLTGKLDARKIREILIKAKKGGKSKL
Chain of Nuclear receptor subfamily 1 group I member 3 (Homo sapiens) (Q14994 whole entry, looked up): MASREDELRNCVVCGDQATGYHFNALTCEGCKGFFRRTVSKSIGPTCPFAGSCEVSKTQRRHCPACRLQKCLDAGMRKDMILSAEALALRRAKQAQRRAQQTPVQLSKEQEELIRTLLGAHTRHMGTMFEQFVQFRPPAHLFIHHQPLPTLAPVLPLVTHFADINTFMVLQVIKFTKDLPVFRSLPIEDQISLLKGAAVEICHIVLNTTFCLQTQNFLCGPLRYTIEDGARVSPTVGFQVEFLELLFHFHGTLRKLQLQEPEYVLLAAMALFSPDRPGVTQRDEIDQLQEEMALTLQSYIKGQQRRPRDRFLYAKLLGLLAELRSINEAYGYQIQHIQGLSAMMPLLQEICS

C1=C2CCCN[C@H]2C2CC1[C@H]1CCCCN1C2 (stereo partly specified)
inactive: [1] | [2] | [3] | [4] | [5] | [6] | [7] | [8] | [9] | [10] | [11] | [12] | [13] | [14] | [15]

CC[C@H]1CN2CCc3c([nH]c4cccc(OC)c34)[C@@H]2C[C@@H]1/C(=C\OC)C(=O)OC
inactive: [1] | [2] | [3] | [4] | [5] | [6] | [7] | [8] | [9] | [10] | [11] | [12] | [13] | [14] | [15]

CC(C)CC1C(=O)O[C@H](C(C)C)C(=O)N(C)C(CC(C)C)C(=O)O[C@@H](C(C)C)C(=O)N(C)C(CC(C)C)C(=O)O[C@H](C(C)C)C(=O)N(C)C(CC(C)C)C(=O)O[C@@H](C(C)C)C(=O)N1C (stereo partly specified)
inactive: [1] | [2] | [3] | [5] | [6] | [7] | [8] | [9] | [10] | [11] | [12] | [13] | [14] | [15]

CC[C@@H]1CN2CCC3(Nc4cccc(OC)c4C3=O)[C@@H]2C[C@@H]1/C(=C\OC)C(=O)OC (stereo partly specified)
inactive: [1] | [2] | [3] | [4] | [5] | [6] | [7] | [8] | [9] | [10] | [11] | [12] | [13] | [14] | [15]

CC[C@@H]1CN2CCc3c([nH]c4cccc(OC)c34)[C@@H]2C[C@@H]1/C(=C\OC)C(=O)OC
inactive: [1] | [2] | [3] | [4] | [5] | [6] | [7] | [9] | [10] | [11] | [12] | [13] | [14]

CCCC[C@@H](C)/C=C1/CN2CCC[C@H]2[C@@](C)(O)[C@@H]1O
inactive: [1] | [2] | [3] | [4] | [5] | [6] | [7] | [8] | [9] | [10] | [11] | [12] | [13] | [14] | [15]

CO[C@H]1C[C@H](O[C@H]2[C@@H](O)C[C@H](O[C@H]3CC[C@]4(C=O)[C@H]5CC[C@]6(C)C(C7=CC(=O)OC7)CC[C@]6(O)[C@@H]5CC[C@]4(O)C3)O[C@@H]2C)O[C@H](C)[C@H]1O[C@H]1C[C@@H](OC)[C@@H](O[C@@H]2O[C@H](CO)[C@@H](O)[C@H](O)[C@H]2O)[C@@H](C)O1 (stereo partly specified)
active: [8] 332 nM
inactive: [1] | [2] | [3] | [4] | [5] | [6] | [7] | [9] | [10] | [11] | [12] | [13] | [14] | [15]

C/C(=C\[C@H](C)C(=O)C[C@H](O)CC1CC(=O)NC(=O)C1)[C@@H]1OC(=O)/C=C/CC/C=C/C=C/[C@@H]1C
active: [8] 264 nM | [15] 24100 nM
inactive: [1] | [2] | [3] | [4] | [5] | [6] | [7] | [9] | [10] | [12] | [13] | [14]

C/C=C1/CN2CC[C@@]34c5ccccc5N(C)[C@@H]3[C@@H]2C[C@@H]1[C@H]4C(=O)OC
inactive: [1] | [2] | [3] | [4] | [5] | [6] | [7] | [8] | [9] | [10] | [11] | [12] | [13] | [14] | [15]

CO[C@H]([C@@H](C)[C@H]1O[C@]1(C)C[C@H](C)/C=C/C=C(\C)[C@H]1O[C@@H](CC(=O)O)CC[C@@H]1C)[C@@H](C)O
active: [7] 46.7 nM | [8] 20.9 nM | [9] 105 nM
inactive: [1] | [2] | [3] | [4] | [5] | [6] | [10] | [11] | [12] | [13] | [14] | [15]

CO[C@@H](/C=C/CC/C=C/C(=O)O)[C@@H](O)[C@H](C)/C=C(\C)[C@H](O)[C@H](C)C(=O)CCCC1CC(=O)NC(=O)C1
inactive: [1] | [2] | [3] | [4] | [5] | [6] | [7] | [8] | [9] | [10] | [11] | [12] | [13] | [14] | [15]

CO[C@H]1[C@H](O[C@H]2CC[C@]3(C=O)[C@H]4CC[C@]5(C)[C@@H](C6=CC(=O)OC6)CC[C@]5(O)[C@@H]4CC[C@]3(O)C2)O[C@H](C)[C@H](O)[C@@H]1OC
inactive: [1] | [2] | [3] | [4] | [5] | [6] | [7] | [9] | [10] | [11] | [12] | [13] | [14] | [15]
active: [8] 372 nM
